The nature of test [1]: qHTS assay to identify small molecule agonists of the RXR signaling pathway - cell viability counter screen (AID 1159529). Further: nearly all actives have a fitted effect of over 50% in size. Further: potency means the concentration at half of the fitted maximal effect. The method, boiled down:
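Viability read-out for the RXR-alpha agonist qHTS: luminescent CellTiter-Glo signal after 30 min at RT. HEK 293T bla reporter cells, 2% charcoal-stripped FBS, 16 hr compound incubation; tetraoctyl ammonium bromide as cytotoxic control.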
A general note: qHTS replaces the single test concentration by a dilution series.

Test [2] is described as follows: qHTS assay to identify small molecule antagonists of the retinoid acid receptor (RAR) signaling pathway - cell viability counter screen (AID 1159551). Further: nearly all actives have a fitted effect of over 35% in size. Further: potency means the concentration at half of the fitted maximal effect. The method, boiled down:
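Measured by luminescent ATP detection, viability reflects C3RL4 cells treated 6 h at 37 C with test chemicals in the presence of 1 uM (final) retinol.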

A short description of test [3]: qHTS assay to identify small molecule antagonists of the retinoic acid receptor (RAR) signaling pathway (AID 1159552; further: potency means the concentration at half of the fitted maximal effect; nearly all actives have a fitted effect of over 50% in size). In short, it runs like this: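 Using a RARE-driven luciferase construct in C3RL4 cells, retinol at 1 uM final provided the agonist stimulus while compounds were co-applied. After 6 hours at 37 C, luminescence was recorded to flag inhibitors of retinol signaling.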

Test [4] is described as follows: qHTS assay to identify small molecule antagonists of the estrogen related receptor (ERR) signaling pathway from Tox21 library - cell viability counter screen (AID 1224834). Further: nearly all actives have a fitted effect of over 30% in size. Further: potency means the concentration at half of the fitted maximal effect. The method, boiled down: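 Seeded ERR cells were rested 6 h at 37 C/5% CO2 before compounds, positive and negative controls or DMSO were added. Incubation continued for 17.5 h, and viability was then quantified by CellTiter-Fluor fluorescence.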

A short description of test [5]: qHTS assay to identify small molecule agonists of the constitutive androstane receptor (CAR) signaling pathway - cell viability counter screen (AID 1224836). Further: nearly all actives have a fitted effect of over 45% in size. Further: potency means the concentration at half of the fitted maximal effect. The method, boiled down: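 Multiplexed viability check: HepG2-CYP2B6-hCAR cells, 15-point compound dosing, 0.75 uM PK11195 final, 23 h at 37 C, CellTiter-Fluor fluorescence.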
The target of test [6] is Nuclear receptor subfamily 1 group I member 3 (Homo sapiens) (UniProt Q14994). Description: qHTS assay to identify small molecule antagonists of the constitutive androstane receptor (CAR) signaling pathway (AID 1224838).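 Further: HepG2 cells stably expressing hCAR with CYP2B6 luciferase reporter stimulated by CITCO; nearly all actives have a fitted effect of over 40% in size.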 Further: potency means the concentration at half of the fitted maximal effect. The method, boiled down: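 Human hepatoma HepG2 cells expressing hCAR and a CYP2B6 promoter (2.2 kb) luciferase construct; compound titration (15 points) with 50 nM CITCO final, 24 h at 37 C/5% CO2; luminescence via ONE-Glo after 30 min at room temperature.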

The target is the same in test [7]. Description: qHTS assay to identify small molecule agonists of the constitutive androstane receptor (CAR) signaling pathway (AID 1224839). Further: nearly all actives have a fitted effect of over 15% in size. Further: potency means the concentration at half of the fitted maximal effect. The method, boiled down:
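Using human hepatoma HepG2 cells engineered with hCAR and a CYP2B6-2.2kb reporter, 15-concentration compound series were incubated 24 h alongside PK11195 at 0.75 uM final, with luminescence quantified afterwards.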

Test [8] in a line: qHTS assay to identify small molecule antagonists of the estrogen related receptor signaling pathway with the pleiotropic PPARgamma coactivator (PGC) from Tox21 10K library - cell viability counter screen (AID 1224840; active means well fitted cell-killing curve with a large enough effect in the repeat runs, not every such curve was filed as active; further: nearly all actives have a fitted effect of over 40% in size; further: potency means the concentration at half of the fitted maximal effect). In short, it runs like this:
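Seeded PGC/ERR cells (2,000/well, 6 h, 37 C/5% CO2) get compound by pin tool; 17.5 h incubation at 37 C; CellTiter-Fluor added, 30 min, fluorescence measured.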

Test [9] deals with Luciferin 4-monooxygenase (Photinus pyralis) (UniProt P08659). Description: qHTS assay to identify small molecule inhibitors of firefly luciferase (AID 1224835). Further: nearly all actives have a fitted effect of over 25% in size. Further: potency means the concentration at half of the fitted maximal effect. In short, it runs like this:
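Inhibition of purified Photinus luciferase is measured by luminescence. Substrate levels (D-luciferin, ATP) sit at their KM values. Each compound is tested in a concentration series.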

Test [10] is described as follows: qHTS assay to identify small molecule antagonists of the constitutive androstane receptor (CAR) signaling pathway - cell viability counter screen (AID 1224837). Further: nearly all actives have a fitted effect of over 45% in size. Further: potency means the concentration at half of the fitted maximal effect. The method, boiled down: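 To flag cytotoxic false antagonists, HepG2 hCAR/CYP2B6-2.2kb cells were treated 23 hr with 15-concentration compound series and 50 nM CITCO at 37 C/5% CO2; CellTiter-Fluor fluorescence was the measured end point.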

The target in test [11] is Thyrotropin receptor (Homo sapiens) (UniProt P16473). Description: qHTS assay to identify small molecule agonists of the thyroid stimulating hormone receptor (TSHR) signaling pathway (AID 1224843; calls by dose curve; further: nearly all actives have a fitted effect of over 45% in size; further: potency means the concentration at half of the fitted maximal effect). In short, it runs like this:
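Agonist activity read as cAMP rise via d2/cryptate HTRF competition, 1 h room-temperature detection, in HEK293 cells expressing TSHR. Fifteen-point titrations, each run in triplicate, with a 30 min room-temperature incubation beforehand.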

Test [12] can be described thus: qHTS assay to identify small molecule antagonists of the estrogen related receptor signaling pathway with the pleiotropic PPARgamma coactivator (PGC) from Tox21 10K library (AID 1224841; call rule not given here; further: actives are mostly falling curves and most rising ones were filed inactive; nearly all actives have a fitted effect of over 50% in size; further: potency means the concentration at half of the fitted maximal effect). The method, boiled down: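 Test chemicals dissolved in DMSO were applied to pre-incubated (6 h) PGC/ERR cells at 2,000 cells/well for an 18 h, 37 C treatment; reporter luminescence was then read using One-Glo.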

Test [13] in a line: qHTS assay to identify small molecule agonists of the estrogen related receptor signaling pathway with the pleiotropic PPARgamma coactivator (PGC) from Tox21 10K library (AID 1224842). Further: nearly all actives have a fitted effect of over 15% in size. In short, it runs like this: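 Luminescence from One-Glo (30 min, room temperature) measured after PGC/ERR cells had 18 h at 37 C with pinned compound (23 nL in DMSO). Cells had been seeded at 2,000 per well and pre-incubated 6 h.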

The nature of test [14]: qHTS assay to identify small molecule agonists of the retinoic acid receptor (RAR) signaling pathway (AID 1159553). In short, it runs like this:
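6 hr compound exposure (DMSO vehicle) of overnight-plated C3RL4 RARE-luc cells at 37 C; luminescence quantified after 30 min RT with luciferase reagent.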

Several values for one entry are separate records, joined by “and”; a condition that tells them apart may be missing. Identical values can stand only once. Results filed as inconclusive are left out. Activity calls are given as the source filed them. Unless noted, the call rests on the fitted dose curve; in most records, active means well fitted curve in the direction sought with a large enough effect in the repeat runs; inconclusive means weak or mixed curves; inactive means no such curve, though single readings can be large; an effect the other way counts as inactive or inconclusive.

Nuclear receptor subfamily 1 group I member 3 (Homo sapiens), sequence (Q14994 whole entry, looked up): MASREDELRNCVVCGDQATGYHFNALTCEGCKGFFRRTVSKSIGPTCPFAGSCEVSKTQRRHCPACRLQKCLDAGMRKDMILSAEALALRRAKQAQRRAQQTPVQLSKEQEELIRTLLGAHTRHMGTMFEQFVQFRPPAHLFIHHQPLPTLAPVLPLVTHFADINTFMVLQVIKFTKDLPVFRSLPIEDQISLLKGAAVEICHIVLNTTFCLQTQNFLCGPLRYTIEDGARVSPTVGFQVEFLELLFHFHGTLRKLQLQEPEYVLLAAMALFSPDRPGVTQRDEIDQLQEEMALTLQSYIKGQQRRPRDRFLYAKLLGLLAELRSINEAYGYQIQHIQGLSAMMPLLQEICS
Luciferin 4-monooxygenase (Photinus pyralis), sequence (P08659 whole entry, looked up): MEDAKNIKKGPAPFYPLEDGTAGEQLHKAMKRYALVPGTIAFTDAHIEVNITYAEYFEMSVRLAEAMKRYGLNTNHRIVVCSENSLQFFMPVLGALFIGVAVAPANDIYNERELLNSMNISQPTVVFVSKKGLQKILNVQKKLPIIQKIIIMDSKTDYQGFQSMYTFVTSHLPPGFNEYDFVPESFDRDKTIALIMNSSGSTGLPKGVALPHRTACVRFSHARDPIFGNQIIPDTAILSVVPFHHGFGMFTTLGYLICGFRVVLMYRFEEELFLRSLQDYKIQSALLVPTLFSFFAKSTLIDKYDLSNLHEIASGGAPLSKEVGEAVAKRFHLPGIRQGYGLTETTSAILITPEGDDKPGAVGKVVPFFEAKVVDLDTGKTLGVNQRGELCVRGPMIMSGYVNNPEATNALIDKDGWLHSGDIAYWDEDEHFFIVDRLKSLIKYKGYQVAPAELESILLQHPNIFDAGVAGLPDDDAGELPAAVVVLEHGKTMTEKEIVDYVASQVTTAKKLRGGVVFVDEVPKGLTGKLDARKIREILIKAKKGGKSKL
Thyrotropin receptor (Homo sapiens), sequence (P16473 whole entry, looked up): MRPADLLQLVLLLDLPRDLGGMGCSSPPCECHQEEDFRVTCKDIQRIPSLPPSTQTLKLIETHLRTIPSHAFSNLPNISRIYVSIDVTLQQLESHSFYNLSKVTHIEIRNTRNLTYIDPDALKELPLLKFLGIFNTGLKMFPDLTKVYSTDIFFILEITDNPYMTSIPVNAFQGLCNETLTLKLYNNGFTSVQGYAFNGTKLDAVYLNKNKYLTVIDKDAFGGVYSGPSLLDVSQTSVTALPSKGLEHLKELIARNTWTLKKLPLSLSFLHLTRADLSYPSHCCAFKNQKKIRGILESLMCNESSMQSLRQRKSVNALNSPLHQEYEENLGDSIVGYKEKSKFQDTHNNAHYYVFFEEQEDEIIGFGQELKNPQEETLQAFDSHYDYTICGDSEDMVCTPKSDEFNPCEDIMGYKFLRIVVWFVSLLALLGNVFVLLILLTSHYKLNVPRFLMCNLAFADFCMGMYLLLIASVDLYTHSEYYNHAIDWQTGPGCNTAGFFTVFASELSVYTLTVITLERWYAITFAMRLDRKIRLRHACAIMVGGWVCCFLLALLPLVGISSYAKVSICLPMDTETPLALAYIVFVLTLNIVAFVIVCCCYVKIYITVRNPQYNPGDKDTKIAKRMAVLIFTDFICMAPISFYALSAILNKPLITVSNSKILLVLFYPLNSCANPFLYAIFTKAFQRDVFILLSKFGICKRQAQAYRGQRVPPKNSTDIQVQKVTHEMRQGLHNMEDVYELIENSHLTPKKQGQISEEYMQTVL

With `O=[N+]([O-])c1cc(C(F)(F)F)c(Cl)c([N+](=O)[O-])c1Nc1ncc(C(F)(F)F)cc1Cl`, the Potency in test [1] was 7.76 µM (active); in [2], 54.5 µM (active); in [3] it was 30.6 µM (active); in test [4], 27.3 µM (active); in test [5], 15.4 µM (active); in test [6] it was 13.7 µM (active). Further, in test [8], the Potency was 8.63 µM (active). Further, the Potency result in test [7] is “inactive”.
As to `N#CSCc1ccccc1`, the Potency result in test [1], in [2], in test [4], in [9], in test [5] and in test [10] was “inactive” throughout. Moreover, the Potency result in [7] and in test [11] was “inactive” each time. In addition, the Potency in test [3] is 48.8 µM (active).
`O=S1OCC2C(CO1)C1(Cl)C(Cl)=C(Cl)C2(Cl)C1(Cl)Cl` (configuration not stated): the Potency is 48.9 µM (active) in test [1]; 54.5 µM (active) in test [2]; 48.6 µM (active) and 54.4 µM (active) in test [3]; 30.7 µM (active) and 17.2 µM (active) in test [7]; 4.33 µM (active) and 8.63 µM (active) in test [11]. Moreover, the Potency result in test [9], in test [10] and in test [6] was “inactive” each time.
In the case of `CNC(=O)/C=C(\C)OP(=O)(OC)OC`, the Potency entry in test [1], in [2], in test [4], in test [9], in test [5] and in test [10] was “inactive” each time. Also, the Potency entry in [6], in [7], in [8], in [12], in test [13] and in test [11] was “inactive” throughout.
Consider `CC(O)C(=O)[O][Hg][c]1ccccc1` (configuration not stated), for which the Potency was 1.95 µM (active) in test [1]; 13.7 µM (active) in [2]; 4.33 µM (active) in test [4]; 3.99 µM (active) in test [9]; 4.86 µM (active) in test [5]; 4.86 µM (active) in test [10]. Moreover, the Potency in test [6] is 4.33 µM (active); in test [8], 3.06 µM (active); in test [12], 4.86 µM (active); in [11], 2.43 µM (active). The Potency entry in test [13] is “inactive”.
`O=C1C[C@@H]2OCC=C3CN4CC[C@]56c7ccccc7N1[C@H]5[C@H]2[C@H]3C[C@H]46`: the Potency result in test [1], in test [2], in [14], in [4], in test [8] and in test [13] was “inactive” each time. Moreover, the Potency result in [11] was “inactive”.
As for `C[C@@H]1CC2=CC(=O)CC[C@@H]2[C@H]2CC[C@@]3(C)[C@@H](CC[C@]3(C)O)[C@@H]21`, the Potency result in test [1], in test [2], in test [14], in test [4], in test [9] and in test [5] was “inactive” throughout. The Potency result in test [6], in test [7], in test [8], in [13] and in [11] was “inactive” each time.
For `COc1c2c(cc3c1OCO3)CCN(C)C2`, the Potency entry in test [1], in test [2], in test [14], in test [4], in [9] and in [5] was “inactive” each time. Also, the Potency entry in [10], in test [6], in test [8] and in [11] was “inactive” throughout.
Consider `CN(C)C(=S)SSC(=S)N(C)C`, for which the Potency in test [1] is 272 nM (active) and 692 nM (active) and 268 nM (active); in test [2], 67.6 µM (active); in test [3], 214 nM (active) and 306 nM (active); in test [9] it was 2.21 µM (active) and 1.26 µM (active) and 1.55 µM (active); in test [5] it was 339 nM (active) and 486 nM (active) and 531 nM (active); in [10], 269 nM (active) and 344 nM (active) and 422 nM (active). Further, the Potency was 191 nM (active) and 386 nM (active) and 473 nM (active) in [6]; 214 nM (active) and 243 nM (active) and 266 nM (active) in test [8].
Turning to `CC[C@H](C)[C@H]1O[C@]2(C=C[C@@H]1C)C[C@@H]1C[C@@H](C/C=C(\C)[C@@H](O[C@H]3C[C@H](OC)[C@@H](O[C@H]4C[C@H](OC)[C@@H](NC)[C@H](C)O4)[C@H](C)O3)[C@@H](C)/C=C/C=C3\CO[C@@H]4[C@H](O)C(C)=C[C@@H](C(=O)O1)[C@]34O)O2`, the Potency in [1] was 4.36 µM (active); in test [2], 13.7 µM (active); in [5], 12.2 µM (active); in [10], 9.69 µM (active); in test [6], 13.7 µM (active); in test [8], 6.86 µM (active). The Potency entry in test [9] and in [7] was “inactive” in each case.
Take `CC(=O)[O][Sn]([c]1ccccc1)([c]1ccccc1)[c]1ccccc1`: the Potency is 0.138 µM (active) in test [1]; 7.7 µM (active) in [2]; 0.217 µM (active) in test [4]; 2.24 µM (active) in test [9]; 0.154 µM (active) in test [10]; 0.0545 µM (active) in [6]. The Potency in [8] was 0.172 µM (active); in test [12], 0.545 µM (active). The Potency result in test [7] and in test [13] was “inactive” in each case.

These data come from PubChem BioAssay (Tox21).
